Measurements from PubChem BioAssay (EPA / NIEHS).
Records with an inconclusive call do not appear. Active and inactive are the calls of the source. How the source made its calls: active means hit-call score of the fitted dose curve at least 0.9, where 1 is the maximum; inconclusive means response in the unintended direction; inactive means score below 0.9.

Legend:
[1] = target: mouse Cholecystokinin, CCK2 Receptor (CCKB), Cckbr (gene 12426) (UniProt P56481); experiment: NVS_GPCR_mCKKBCentral: NovaScreen (NVS) G Protein-Coupled Receptor Assay for mouse Cholecystokinin, CCK2 Receptor (CCKB) (AID 2283293)
mouse Cholecystokinin, CCK2 Receptor (CCKB), Cckbr (gene 12426), sequence (P56481 whole entry, looked up): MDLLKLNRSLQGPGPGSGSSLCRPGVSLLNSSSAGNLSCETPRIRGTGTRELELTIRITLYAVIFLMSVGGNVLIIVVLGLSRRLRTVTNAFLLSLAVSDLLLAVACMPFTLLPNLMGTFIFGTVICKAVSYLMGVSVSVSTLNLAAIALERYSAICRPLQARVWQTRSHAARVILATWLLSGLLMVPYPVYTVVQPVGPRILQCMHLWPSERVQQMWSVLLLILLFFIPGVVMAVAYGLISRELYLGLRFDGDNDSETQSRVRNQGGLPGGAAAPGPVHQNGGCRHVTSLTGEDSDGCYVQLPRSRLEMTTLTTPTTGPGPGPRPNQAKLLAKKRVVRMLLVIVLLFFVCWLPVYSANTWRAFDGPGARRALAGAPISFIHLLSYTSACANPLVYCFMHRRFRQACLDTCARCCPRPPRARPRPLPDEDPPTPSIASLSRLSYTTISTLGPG
Method in brief: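 Mouse forebrain membrane preparation incubated 2 h with chemical and radioligand; bound radioactivity counted after filtration. Single-concentration duplicate screen at 25 uM, then concentration series to 50 uM max for hits, DMSO as baseline.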

[2] = target: guinea pig Serotonin, 5-Hydroxytryptamine Receptor 4 (5HT4), HTR4 (gene 100135548) (UniProt O70528); experiment: NVS_GPCR_g5HT4: NovaScreen (NVS) G Protein-Coupled Receptor Assay for guinea pig Serotonin, 5-Hydroxytryptamine Receptor 4 (5HT4) (AID 2283294)
guinea pig Serotonin, 5-Hydroxytryptamine Receptor 4 (5HT4), HTR4 (gene 100135548), sequence (O70528 whole entry, looked up): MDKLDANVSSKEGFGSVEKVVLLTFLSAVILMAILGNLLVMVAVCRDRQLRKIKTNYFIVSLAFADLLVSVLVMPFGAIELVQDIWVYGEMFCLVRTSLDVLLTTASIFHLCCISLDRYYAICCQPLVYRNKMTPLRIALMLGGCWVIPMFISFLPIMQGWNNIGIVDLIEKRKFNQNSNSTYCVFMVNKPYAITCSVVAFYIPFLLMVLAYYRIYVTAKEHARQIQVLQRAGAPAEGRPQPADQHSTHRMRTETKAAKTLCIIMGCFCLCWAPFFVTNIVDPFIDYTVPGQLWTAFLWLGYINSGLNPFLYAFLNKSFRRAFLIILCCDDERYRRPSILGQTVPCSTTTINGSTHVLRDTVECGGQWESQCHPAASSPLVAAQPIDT
Method in brief: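 Compounds first screened in duplicate at 25 uM, actives followed up in concentration series. Binding measured as displacement of specific radioligand from guinea pig striatal membranes, 1 h, filter-based scintillation read-out versus DMSO baseline.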

[3] = target: rat Serotonin, 5-Hydroxytryptamine Receptor (5HT), Non-Selective Binding, Htr1a (gene 24473) (UniProt P19327); experiment: NVS_GPCR_r5HT_NonSelective: NovaScreen (NVS) G Protein-Coupled Receptor Assay for rat Serotonin, 5-Hydroxytryptamine Receptor (5HT), Non-Selective Binding (AID 2283295)
rat Serotonin, 5-Hydroxytryptamine Receptor (5HT), Non-Selective Binding, Htr1a (gene 24473), sequence (P19327 whole entry, looked up): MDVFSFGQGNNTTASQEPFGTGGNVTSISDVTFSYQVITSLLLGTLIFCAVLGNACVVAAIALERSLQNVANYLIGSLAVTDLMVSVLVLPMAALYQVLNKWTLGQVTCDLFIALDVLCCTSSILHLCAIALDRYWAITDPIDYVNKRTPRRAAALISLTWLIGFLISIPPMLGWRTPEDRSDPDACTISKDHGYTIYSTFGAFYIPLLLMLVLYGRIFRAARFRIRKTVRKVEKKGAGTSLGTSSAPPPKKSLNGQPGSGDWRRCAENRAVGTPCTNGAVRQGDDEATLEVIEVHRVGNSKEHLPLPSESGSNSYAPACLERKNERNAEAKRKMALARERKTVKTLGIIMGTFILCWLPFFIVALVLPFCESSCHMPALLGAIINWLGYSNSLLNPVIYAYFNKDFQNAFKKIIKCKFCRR
Method in brief: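 Rat cortex membrane preparation incubated 1 h with radioligand and test chemical; bound radioactivity counted after filtration. Screening began in duplicate at 25 uM with concentration-series follow-up; fitting relative to DMSO.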

[4] = target: rat Adrenergic, Alpha 1A Receptor (Adra1A), Adra1a (gene 29412) (UniProt P43140); experiment: NVS_GPCR_rAdra1A: NovaScreen (NVS) G Protein-Coupled Receptor Assay for rat Adrenergic, Alpha 1A Receptor (Adra1A) (AID 2283296)
rat Adrenergic, Alpha 1A Receptor (Adra1A), Adra1a (gene 29412), sequence (P43140 whole entry, looked up): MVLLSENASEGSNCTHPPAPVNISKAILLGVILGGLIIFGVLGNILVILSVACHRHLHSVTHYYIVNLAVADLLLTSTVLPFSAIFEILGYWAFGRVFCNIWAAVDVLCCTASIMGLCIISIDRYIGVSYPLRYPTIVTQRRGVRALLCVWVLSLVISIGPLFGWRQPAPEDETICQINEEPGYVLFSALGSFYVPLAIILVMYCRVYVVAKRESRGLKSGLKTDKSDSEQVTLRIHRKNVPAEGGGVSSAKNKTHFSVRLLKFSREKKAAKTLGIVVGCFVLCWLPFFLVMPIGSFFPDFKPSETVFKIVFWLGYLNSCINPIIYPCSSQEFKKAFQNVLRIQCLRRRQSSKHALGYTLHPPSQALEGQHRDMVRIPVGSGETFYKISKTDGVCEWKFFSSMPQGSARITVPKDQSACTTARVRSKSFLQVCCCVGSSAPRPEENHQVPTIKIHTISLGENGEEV
Method in brief: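 Filter radiodetection after 1 h competitive binding on CEC-pretreated rat cortical membranes. Duplicate single-point screening at 25 uM; active chemicals retested across concentration series.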

[5] = target: rat Adrenergic Receptor, Beta (Adrb), Non-selective Binding, Adrb1 (gene 24925) (UniProt P18090); experiment: NVS_GPCR_rAdrb_NonSelective: NovaScreen (NVS) G Protein-Coupled Receptor Assay for rat Adrenergic Receptor, Beta (Adrb), Non-selective Binding (AID 2283298)
Method in brief: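 Rat cortical membranes incubated 1 h with beta-adrenergic radioligand and test chemical; bound ligand measured by filtration and scintillation counting. Screen at 25 uM duplicate, then concentration series with 50 uM maximum; loss of signal versus DMSO.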

[6] = target: rat Histamine Receptor (H3), Hrh3 (gene 85268) (UniProt Q9QYN8); experiment: NVS_GPCR_rH3: NovaScreen (NVS) G Protein-Coupled Receptor Assay for rat Histamine Receptor (H3) (AID 2283303)
rat Histamine Receptor (H3), Hrh3 (gene 85268), sequence (Q9QYN8 whole entry, looked up): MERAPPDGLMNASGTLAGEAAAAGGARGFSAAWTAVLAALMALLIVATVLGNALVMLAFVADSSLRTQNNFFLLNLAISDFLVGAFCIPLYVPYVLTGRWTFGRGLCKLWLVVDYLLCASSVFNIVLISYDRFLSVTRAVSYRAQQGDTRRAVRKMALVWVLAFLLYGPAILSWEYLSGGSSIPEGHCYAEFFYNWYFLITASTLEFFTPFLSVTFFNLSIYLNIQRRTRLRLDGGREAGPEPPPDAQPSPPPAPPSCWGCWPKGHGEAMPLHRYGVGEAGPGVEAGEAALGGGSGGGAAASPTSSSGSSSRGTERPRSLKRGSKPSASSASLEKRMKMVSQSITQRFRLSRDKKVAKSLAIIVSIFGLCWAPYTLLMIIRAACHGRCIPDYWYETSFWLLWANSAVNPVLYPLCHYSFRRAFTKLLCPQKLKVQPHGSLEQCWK
Method in brief: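 Filter-binding radioligand competition on rat forebrain membranes, 1 h incubation; compounds screened at 25 µM in duplicate and followed in concentration series to 50 µM, loss of bound signal vs DMSO.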

Adra2b (gene 24174) = Adra2b (gene 24174) (UniProt P19328); experiment: NVS_GPCR_rmAdra2B: NovaScreen (NVS) G Protein-Coupled Receptor Assay for hybird cells Adrenergic, Alpha 2B Receptor (Adra2B) (AID 2283306)
Adra2b (gene 24174), sequence (P19328 whole entry, looked up): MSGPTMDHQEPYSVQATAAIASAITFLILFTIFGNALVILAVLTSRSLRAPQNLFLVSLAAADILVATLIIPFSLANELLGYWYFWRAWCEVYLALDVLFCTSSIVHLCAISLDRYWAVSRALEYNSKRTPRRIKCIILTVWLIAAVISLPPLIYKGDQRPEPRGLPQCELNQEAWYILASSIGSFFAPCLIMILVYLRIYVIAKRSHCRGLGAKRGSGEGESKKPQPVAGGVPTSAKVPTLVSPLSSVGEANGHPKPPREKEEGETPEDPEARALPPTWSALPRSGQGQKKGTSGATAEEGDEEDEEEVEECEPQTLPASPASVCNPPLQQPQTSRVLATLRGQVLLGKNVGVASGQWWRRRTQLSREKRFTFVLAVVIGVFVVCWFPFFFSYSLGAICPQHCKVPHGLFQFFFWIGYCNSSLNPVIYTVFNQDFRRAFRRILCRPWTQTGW
Method in brief: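 Compounds screened first at 25 uM in duplicate, with actives followed up in concentration-response; specific radioligand displacement from hybrid neuroglioma/blastoma cell membrane preparations measured by filter scintillation counting after 1 h, normalized to DMSO.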

[7] = target: rat Neurokinin-1 Receptor (NK1), Tacr1 (gene 24807) (UniProt P14600); experiment: NVS_GPCR_rNK1: NovaScreen (NVS) G Protein-Coupled Receptor Assay for rat Neurokinin-1 Receptor (NK1) (AID 2283309)
Method in brief: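 Competitive radioligand binding to NK1 in rat submaxillary membranes, 1 h incubation, filtration and scintillation read-out. Compounds first screened at 25 uM in duplicate, then concentration-response for actives; signal loss relative to DMSO.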

[8] = target: rat Neurokinin-3 Receptor (NK3), Tacr3 (gene 24808) (UniProt P16177); experiment: NVS_GPCR_rNK3: NovaScreen (NVS) G Protein-Coupled Receptor Assay for rat Neurokinin-3 Receptor (NK3) (AID 2283310)
rat Neurokinin-3 Receptor (NK3), Tacr3 (gene 24808), sequence (P16177 whole entry, looked up): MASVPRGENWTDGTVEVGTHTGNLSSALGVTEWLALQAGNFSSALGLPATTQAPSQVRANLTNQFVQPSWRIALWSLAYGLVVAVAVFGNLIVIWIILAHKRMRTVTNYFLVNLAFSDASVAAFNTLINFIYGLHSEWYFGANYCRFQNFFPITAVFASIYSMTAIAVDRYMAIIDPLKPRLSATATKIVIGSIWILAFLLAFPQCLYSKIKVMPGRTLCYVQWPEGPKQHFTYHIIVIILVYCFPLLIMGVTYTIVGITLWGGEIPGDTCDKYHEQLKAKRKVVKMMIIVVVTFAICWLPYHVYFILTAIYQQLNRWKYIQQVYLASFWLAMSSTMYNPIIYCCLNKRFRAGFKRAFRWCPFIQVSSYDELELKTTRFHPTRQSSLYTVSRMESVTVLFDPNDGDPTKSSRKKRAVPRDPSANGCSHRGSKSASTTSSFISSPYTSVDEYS
Method in brief: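 Filter-based radioligand displacement on rat cortex membrane preparations, read by scintillation 2 h post-dose. Chemicals first tested in duplicate at 25 uM; actives followed up in concentration series with a 50 uM maximum.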

[9] = target: rat Opioid Receptor, Non-selective Sodium (Na+) Binding, Oprm1 (gene 25601) (UniProt P33535); experiment: NVS_GPCR_rOpiate_NonSelectiveNa: NovaScreen (NVS) G Protein-Coupled Receptor Assay for rat Opioid Receptor, Non-selective Sodium (Na+) Binding (AID 2283311)
rat Opioid Receptor, Non-selective Sodium (Na+) Binding, Oprm1 (gene 25601), sequence (P33535 whole entry, looked up): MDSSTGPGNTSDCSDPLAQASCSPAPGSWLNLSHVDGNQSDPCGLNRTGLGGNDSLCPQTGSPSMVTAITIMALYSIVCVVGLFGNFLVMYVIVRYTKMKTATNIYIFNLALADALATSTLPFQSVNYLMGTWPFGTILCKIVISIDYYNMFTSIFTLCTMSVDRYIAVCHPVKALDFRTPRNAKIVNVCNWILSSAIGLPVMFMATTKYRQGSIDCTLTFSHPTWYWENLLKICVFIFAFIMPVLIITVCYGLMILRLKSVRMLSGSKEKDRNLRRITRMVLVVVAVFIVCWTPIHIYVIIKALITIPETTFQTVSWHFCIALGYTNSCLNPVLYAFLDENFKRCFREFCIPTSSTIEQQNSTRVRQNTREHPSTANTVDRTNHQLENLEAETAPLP
Method in brief: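 Filtration radioligand binding on rat forebrain membrane preparations, read 1.5 h after dosing. Single-concentration 25 µM primary screen in duplicate, followed by singleton concentration series to 50 µM max for actives; DMSO baseline.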

[10] = target: rat Somatostatin Receptor (SST), Sstr1 (gene 25033) (UniProt P28646); experiment: NVS_GPCR_rSST: NovaScreen (NVS) G Protein-Coupled Receptor Assay for rat Somatostatin Receptor (SST) (AID 2283314)
rat Somatostatin Receptor (SST), Sstr1 (gene 25033), sequence (P28646 whole entry, looked up): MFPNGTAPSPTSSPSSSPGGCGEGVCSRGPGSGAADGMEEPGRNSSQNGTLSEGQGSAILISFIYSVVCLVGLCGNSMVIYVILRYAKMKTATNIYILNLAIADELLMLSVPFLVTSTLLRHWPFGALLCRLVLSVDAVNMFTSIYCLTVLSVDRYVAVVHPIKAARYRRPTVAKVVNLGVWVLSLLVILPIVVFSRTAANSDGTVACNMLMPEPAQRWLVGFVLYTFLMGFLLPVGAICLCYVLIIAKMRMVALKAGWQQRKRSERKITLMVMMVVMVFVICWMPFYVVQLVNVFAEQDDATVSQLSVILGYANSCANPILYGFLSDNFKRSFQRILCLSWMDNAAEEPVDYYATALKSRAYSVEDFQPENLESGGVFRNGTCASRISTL
Method in brief: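 Single-concentration duplicate screen (25 uM), then concentration-response up to 50 uM for chemicals passing a threshold such as 30% inhibition. Membranes came from rat forebrain. Binding was measured 1 h post-dose by filter radiodetection and scintillation, relative to DMSO.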

[11] = target: rat Neonicotinoid receptor (NNR), Chrna7 (gene 25302) (UniProt Q05941); experiment: NVS_LGIC_rNNR_BungSens: NovaScreen (NVS) Ligand-Gated Ion Channel Assay for rat Neonicotinoid receptor (NNR) (AID 2283315)
rat Neonicotinoid receptor (NNR), Chrna7 (gene 25302), sequence (Q05941 whole entry, looked up): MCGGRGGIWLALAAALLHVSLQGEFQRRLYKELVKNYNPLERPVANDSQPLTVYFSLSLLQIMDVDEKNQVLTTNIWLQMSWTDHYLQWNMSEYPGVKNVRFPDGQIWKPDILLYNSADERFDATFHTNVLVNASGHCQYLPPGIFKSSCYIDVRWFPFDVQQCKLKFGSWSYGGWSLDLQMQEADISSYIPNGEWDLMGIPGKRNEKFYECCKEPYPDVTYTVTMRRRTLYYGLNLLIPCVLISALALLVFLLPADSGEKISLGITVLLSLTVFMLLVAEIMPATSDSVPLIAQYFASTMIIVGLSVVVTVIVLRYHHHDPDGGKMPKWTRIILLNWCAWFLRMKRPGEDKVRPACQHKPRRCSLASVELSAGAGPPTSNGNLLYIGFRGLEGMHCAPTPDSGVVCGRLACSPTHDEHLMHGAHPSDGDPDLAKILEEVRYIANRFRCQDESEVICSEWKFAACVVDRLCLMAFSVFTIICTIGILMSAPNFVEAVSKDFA
Method in brief: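 Rat cortical membrane preparation incubated 2.5 h with tritiated or iodinated radioligand and test chemical. Bound radioactivity was filtered and counted by scintillation, and displacement was analysed against DMSO.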

[12] = NVS_IC_rCaDHPRCh_L: NovaScreen (NVS) Ion Channel Assay for rat Calcium Channel, Type L, Dihydropyridine Site (CaDHPRCh_L) (AID 2283320)
Method in brief: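 Rat cortex membrane preparation; dihydropyridine-site radioligand displacement read 1 h post-dose by filtration and scintillation. Primary single-point screen 25 uM in duplicate, then concentration series to 50 uM maximum; DMSO as negative control.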

[13] = target: Metabotropic glutamate receptor 1 (Rattus norvegicus) (UniProt P23385); experiment: NVS_GPCR_rmMGluR1: NovaScreen (NVS) G Protein-Coupled Receptor Assay for rat Glutamate Metabotropic Receptor 1 (MGluR1) (AID 2283305)
Method in brief: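 Binding to native receptor from rat cerebellum extract, measured as displacement of a radioligand (scintillation counting, filter separation) after 1 hour. Compounds tested at 25 uM in duplicate, then titrated to a 50 uM maximum.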

[14] = system: rat Adrenergic, Alpha 1B Receptor (Adra1B), gene 24173; experiment: NVS_GPCR_rAdra1B: NovaScreen (NVS) G Protein-Coupled Receptor Assay for rat Adrenergic, Alpha 1B Receptor (Adra1B) (AID 2283297)
Method in brief: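 Filter-binding radioligand competition on membranes from rat liver, read after 1 h by scintillation counting. Single-concentration duplicate screen at 25 uM, followed by concentration-response on actives, normalised to DMSO.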

[15] = target: rat Vasopressin 1 Receptor (V1), Avpr1a (gene 25107) (UniProt P30560); experiment: NVS_GPCR_rV1: NovaScreen (NVS) G Protein-Coupled Receptor Assay for rat Vasopressin 1 Receptor (V1) (AID 2283316)
rat Vasopressin 1 Receptor (V1), Avpr1a (gene 25107), sequence (P30560 whole entry, looked up): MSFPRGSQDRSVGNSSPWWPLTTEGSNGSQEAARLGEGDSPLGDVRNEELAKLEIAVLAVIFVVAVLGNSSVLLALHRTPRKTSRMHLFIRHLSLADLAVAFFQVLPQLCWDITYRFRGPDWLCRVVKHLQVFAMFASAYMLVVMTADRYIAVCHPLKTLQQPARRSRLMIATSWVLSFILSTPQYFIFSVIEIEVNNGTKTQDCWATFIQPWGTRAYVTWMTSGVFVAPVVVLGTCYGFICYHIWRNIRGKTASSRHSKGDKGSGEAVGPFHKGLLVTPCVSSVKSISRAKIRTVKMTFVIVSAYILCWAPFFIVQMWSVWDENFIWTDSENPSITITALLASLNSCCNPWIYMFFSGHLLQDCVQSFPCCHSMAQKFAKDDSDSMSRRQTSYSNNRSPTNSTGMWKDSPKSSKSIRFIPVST
Method in brief: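 Concentration-response up to 50 uM for chemicals passing a threshold such as 30% inhibition in an initial duplicate 25 uM screen. Displacement of radioligand from rat liver membranes measured after 1.5 h by filtration and scintillation.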

[16] = target: rat Glutamate Metabotropic Receptor 5 (MGluR5), Grm5 (gene 24418) (UniProt P31424); experiment: NVS_GPCR_rmMGluR5: NovaScreen (NVS) G Protein-Coupled Receptor Assay for rat Glutamate Metabotropic Receptor 5 (MGluR5) (AID 2283307)
Method in brief: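 Compounds first screened in duplicate at 25 uM, then in concentration series up to 50 uM if over threshold. Radioligand displacement on rat whole-brain membranes, filtration and scintillation counting after 1.5 h; binding loss relative to DMSO.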

[17] = target: rat Gamma-Aminobutyric Acid Type B Receptor (GABBR), Gabbr1 (gene 81657) (UniProt Q9Z0U4); experiment: NVS_GPCR_rGABBR: NovaScreen (NVS) G Protein-Coupled Receptor Assay for rat Gamma-Aminobutyric Acid Type B Receptor (GABBR) (AID 2283301)
Method in brief: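 Rat cortical membrane preparation, competitive radioligand binding for 1 h with filtration and scintillation readout. Actives from duplicate single-point 25 uM screening proceeded to concentration series with 50 uM top concentration.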

NCBI gene 24521 = experiment: NVS_IC_rKATPCh: NovaScreen (NVS) Ion Channel Assay for rat Potassium Channel, ATP-Sensitive (KATPCh) (AID 2283319)
Method in brief: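 Primary duplicate screen at 25 uM, then singleton concentration series to 50 uM maximum, in a rat cortex membrane radioligand displacement assay. Binding measured by filtration and scintillation 2 h post-dose; DMSO baseline.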

Measured: AC50

CN(C)c1ccc(C(=C2C=CC(=[N+](C)C)C=C2)c2ccc(N(C)C)cc2)cc1
active: [1] 10.3 µM | [2] 7.22 µM | [3] 25 µM | [4] 20.9 µM | [5] 17.3 µM | [6] 23 µM | Adra2b (gene 24174) 9.73 µM | [7] 15.6 µM | [8] 11.5 µM | [9] 9.72 µM | [11] 16.4 µM | [12] 4.99 µM
inactive: [10]

CCOC(=O)O[C@H](C)OC(=O)c1ccc2c(c1)cc(C(=O)NC1CCN(C(C)C)CC1)n2Cc1cc(-c2ccc(Cl)s2)on1
active: [2] 23.6 µM | [3] 11.1 µM | [13] 17 µM | Adra2b (gene 24174) 15.4 µM | [7] 32.1 µM | [10] 14.9 µM | [12] 9.36 µM

NCc1cccc(C2CCN(C(=O)c3ccc(C#Cc4ccccc4F)o3)CC2)c1
inactive: [4] | [15]
active: [2] 17.6 µM | [3] 14.8 µM | [14] 25 µM | Adra2b (gene 24174) 13.3 µM | [9] 11.2 µM | [10] 15 µM | [12] 21.1 µM

C[C@]12CC[C@@H]3c4ccc(O)cc4CC[C@H]3[C@@H]1CCC2=O
active: [9] 13.9 µM
inactive: [2]

O=C1c2ccccc2C(=O)N1CCc1noc(-c2ccc(CN3CCCCCC3)s2)n1
active: [2] 4 µM | [4] 5.59 µM | [6] 16.8 µM | Adra2b (gene 24174) 3.3 µM | [7] 12 µM | [12] 6.2 µM
inactive: [3] | [8] | [11]

Cc1occc1C(=O)Nc1ccc(C(=O)N2CCC(F)(F)/C(=C\C(=O)N3CCC(N4CCCCC4)CC3)c3ccccc32)cc1
inactive: [3] | [16] | [15]
active: [2] 0.579 µM | [14] 3.24 µM | [6] 4.22 µM | Adra2b (gene 24174) 1.25 µM | [7] 11.7 µM | [9] 5.68 µM | [11] 4.14 µM

CC/C(=C(/CC)c1ccc(O)cc1)c1ccc(O)cc1
active: [1] 37.9 µM | [2] 39.4 µM | [10] 25 µM
inactive: [17]

CCN(Cc1cccnc1)C(=O)c1cccc(Cl)c1[C@]1(C)C(=O)N(Cc2ccc(OC)cc2OC)c2ccc(Cl)cc21
active: [2] 15 µM | [3] 17.4 µM | Adra2b (gene 24174) 4.68 µM | [7] 23.6 µM | [8] 9.75 µM | [9] 13.9 µM | [15] 29 µM | [12] 5.48 µM

CN(C[C@@H](CC[N+]12CCC(C3CCCCC3)(CC1)CC2)c1ccc(Cl)c(Cl)c1)C(=O)c1cc(C(F)(F)F)cc(C(F)(F)F)c1
active: [2] 8.02 µM | [7] 0.403 µM | [8] 5.47 µM | [9] 12.5 µM

O=C(O)c1ccccc1-n1cc(C(=O)O)c(=O)c2cc(Nc3c(F)cc(F)cc3Cl)c(Cl)cc21
inactive: [1]

CCCCCCCCCCCC[N+](C)(C)C
active: [2] 17.9 µM | Adra2b (gene 24174) 37.3 µM | [7] 44.9 µM

CN(C)C(=O)C1(N2CCCCC2)CCN(CC[C@@]2(c3ccc(Cl)c(Cl)c3)CN(C(=O)c3ccccc3)CCO2)CC1
inactive: [11] | NCBI gene 24521
active: [2] 23.6 µM | [3] 1.71 µM | [4] 10.1 µM | [14] 5.65 µM | [5] 6.63 µM | [13] 15.5 µM | Adra2b (gene 24174) 8.86 µM | [7] 10.9 µM | [8] 0.00216 µM | [9] 3.48 µM | [10] 12.6 µM | [15] 38.2 µM | [12] 0.655 µM
